L3MBTL1 inh: qHTS Assay for the Inhibitors of L3MBTL1. Lethal(3)malignant brain tumor-like protein 1 (Homo sapiens), Q9Y468. AlphaScreen L3MBTL1–H3K9me1 peptide binding. Potency, µM (series often up to 57.1 µM), for the others: top-dose activity, negative = inhibition, hits mostly inhibitors. 230,000 tested, 0.66% active. AID 485360, 2010; note: potency is the fitted concentration of half-maximal effect; % is set by controls: 0 for no effect and ±100 for the full control effect; nearly all actives have a fitted effect of over 60% in size
Target sequence (Q9Y468 whole entry, looked up): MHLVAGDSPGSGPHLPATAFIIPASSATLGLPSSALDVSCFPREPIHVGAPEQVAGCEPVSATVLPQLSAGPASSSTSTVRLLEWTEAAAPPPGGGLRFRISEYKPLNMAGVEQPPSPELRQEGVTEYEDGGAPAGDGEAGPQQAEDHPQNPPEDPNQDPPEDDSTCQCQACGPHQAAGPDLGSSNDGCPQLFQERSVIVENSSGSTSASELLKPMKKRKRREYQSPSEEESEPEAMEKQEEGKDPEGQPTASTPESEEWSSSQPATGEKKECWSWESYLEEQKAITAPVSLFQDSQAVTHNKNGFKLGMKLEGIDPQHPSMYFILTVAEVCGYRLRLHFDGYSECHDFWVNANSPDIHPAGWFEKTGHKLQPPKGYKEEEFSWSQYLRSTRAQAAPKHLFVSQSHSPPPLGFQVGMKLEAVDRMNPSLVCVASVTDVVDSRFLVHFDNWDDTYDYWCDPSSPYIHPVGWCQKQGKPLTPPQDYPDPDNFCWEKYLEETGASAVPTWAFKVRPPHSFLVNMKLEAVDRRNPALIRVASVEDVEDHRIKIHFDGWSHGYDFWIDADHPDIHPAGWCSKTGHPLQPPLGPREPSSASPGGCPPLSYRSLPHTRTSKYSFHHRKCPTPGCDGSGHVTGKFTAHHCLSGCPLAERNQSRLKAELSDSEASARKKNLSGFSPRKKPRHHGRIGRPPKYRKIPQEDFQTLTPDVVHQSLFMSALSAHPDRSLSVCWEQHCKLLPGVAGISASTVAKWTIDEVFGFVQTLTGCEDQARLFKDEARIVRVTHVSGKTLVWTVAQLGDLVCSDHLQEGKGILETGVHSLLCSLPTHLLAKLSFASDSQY
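Read-out is AlphaScreen signal from streptavidin donor and nickel chelate acceptor beads (10 ug/mL final each) bridging L3MBTL1 (50 nM) and biotinylated K9-monomethylated H3(1-15) peptide (75 nM), after 30 min compound exposure at room temperature.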
G9a block: qHTS Assay for Inhibitors of Histone Lysine Methyltransferase G9a; Potency, µM (top dose mostly 102 µM), inactives show top-dose activity, negative = inhibition, actives largely listed as inhibitors; Histone-lysine N-methyltransferase EHMT2 (Homo sapiens), Q96KQ7; G9a H3K9 monomethylation, AlphaScreen, 2 h; 350,000 tested, 8.8% active; note: potency is the fitted concentration of half-maximal effect; % is set by controls: 0 for no effect and ±100 for the full control effect; nearly all actives have a fitted effect of over 75% in size
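Enzyme 20 nM + cpd, 15 min RT; add b-H3K9 pep 500 nM / SAM 20 uM; 2 h RT; anti-H3K9me1 Ab 0.5 ug/mL + SA donor / anti-rabbit acceptor beads 20 ug/mL each, 10 min; AlphaScreen read.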
BAZ2B block: qHTS Assay for Inhibitors of BAZ2B; 360,000 tested, 4.4% active; Bromodomain adjacent to zinc finger domain protein 2B (Homo sapiens), Q9UIF8; Potency, µM (series often up to 114 µM), inactives show top-dose activity change, negative = inhibition, actives largely listed as inhibitors; AlphaScreen BAZ2B-H3K14Ac peptide displacement; note: potency is the fitted concentration of half-maximal effect; % is set by controls: 0 for no effect and ±100 for the full control effect; nearly all actives have a fitted effect of over 60% in size
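AlphaScreen displacement of biotin-H3(5-23)K14Ac peptide (50 nM final) from BAZ2B (50 nM final) in PBS pH 7.4, 0.01% Tween-20; complex preformed 30 min RT, then compounds (top 110 uM) 30 min RT, beads 20 min dark.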
HP1b binding inh: HTS for Inhibitors of HP1-beta Chromodomain Interactions with Methylated Histone Tails | Chromobox protein homolog 1 (Homo sapiens), P83916 | AlphaScreen HP1-beta / biotin-H3K9me3 peptide binding | Potency, µM (titrated, usually from 114 µM), without a hit: at the top dose activity change, negative = inhibition, hits mostly inhibitors | 390,000 tested, 0.56% active; note: potency is the fitted concentration of half-maximal effect; nearly all actives have a fitted effect of over 70% in size
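HP1-beta protein (50 nM final) preincubated 30 min at room temperature with biotinylated H3(1-18)K9me3 peptide (50 nM) in PBS pH 7.4, 0.01% Tween-20, then compound added for 30 min. AlphaScreen streptavidin donor/nickel chelate acceptor beads (10 ug/mL final), 30 min dark, luminescence read.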
JMJD2A Tudor: qHTS Assay for Inhibitors of JMJD2A-Tudor Domain | Potency, µM (top dose mostly 114 µM), inactives show at the highest dose activity change, negative = inhibition, hits mostly inhibitors | Lysine-specific demethylase 4A (Homo sapiens), O75164 | 390,000 tested, 4.4% active | AlphaScreen JMJD2A-Tudor / H3K4me3 peptide binding; note: potency is the fitted concentration of half-maximal effect; % is set by controls: 0 for no effect and ±100 for the full control effect; nearly all actives have a fitted effect of over 50% in size
PI5P4Ka inh: qHTS for Inhibitors of phosphatidylinositol 5-phosphate 4-kinase (PI5P4K) | max response, % | Phosphatidylinositol 5-phosphate 4-kinase type-2 alpha (Homo sapiens), P48426 | 330,000 tested, 1.2% active | AID 652105, 2013 | PI5P4Kalpha enzyme, ADP-Glo luminescence, 60 min; hits give low values; active = max response of -50% or lower; inconclusive = between -30% and -50%; inactive = -30% or higher; note: value at the top dose of about 77 µM; % is set by controls: 0 for no effect and ±100 for the full control effect
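ADP-Glo luminescence end-point read after a 60 min room-temperature kinase reaction of PI5P4Kalpha plus substrate, initiated with ATP at 5 microM final. Buffer: 0.038 M HEPES pH 7.4, EGTA, 0.1% CHAPS, 5% DMSO.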
Starred values were filed as active, the others as inactive; ? = inconclusive; . = not tested or not shown; [ ] = another dose, or the depositor's remark. An excerpt weighted towards active compounds, which were near 11% of everything screened. Unless noted, calls come from the whole dose curve; as a rule, active = well fitted inhibition curve with a large enough effect; inconclusive = small, poorly fitted or top-dose-only effect; inactive = no such curve, though single readings can be large or run the other way.

SMILES | L3MBTL1 inh | G9a block | BAZ2B block | HP1b binding inh | JMJD2A Tudor | PI5P4Ka inh
COC(=O)C(Cc1ccc(O)cc1)NC(=O)CCc1nc2ccccc2s1 (stereo not drawn) | . | 40µM* | -38% | 0% | -10% | -4
CCc1ccc(-n2c(Cn3nc(C(F)(F)F)cc3C)n[nH]c2=S)cc1 | 2% | ? | ? | 26% | -14% | .
Cc1ccc(C)n1-c1ccc(C(=O)N/N=C/c2ccncc2)cc1 | -12% | -21% | . | ? | 79µM* | 4
CN(C)S(=O)(=O)c1cccc(NC(=O)c2ccc(N3CCOCC3)c([N+](=O)[O-])c2)c1 | -4% | 50µM* | ? | -5% | -33% | -2
Cc1ccnc(Nc2nc(-c3ccc(O)c(O)c3)cs2)c1 | -9% | 28µM* | 40µM* | ? | 56µM* | -11
CC(=O)C1=C(C)N(Cc2ccccc2)C(=O)N[C@@H]1c1cccc(C(F)(F)F)c1 | -2% | 50µM* | -19% | 18% | -29% | -7
CC(Sc1n[nH]c(-c2ccccc2)n1)C(=O)c1c(N)n(C)c(=O)n(C)c1=O (stereo not drawn) | 7% | 50µM* | 4% | 31% | 0% | -4
COCCCN1C(=O)C(=O)/C(=C(/O)c2ccc(C)cc2)C1c1ccccc1 (stereo not drawn) | 1% | 50µM* | -8% | 2% | ? | 0
CCOC(=O)CSc1nc2sc3c(c2c(=O)n1-c1ccc(OC)cc1)CC(C(C)C)OC3 (stereo not drawn) | . | -2%[59 µM] | -1% | 30% | 1% | .
O=C(Nc1ccccc1)NC1(C(=O)NCc2cccs2)CCCCC1 | 0% | 5%[59 µM] | 1% | 7% | -23% | .
Cc1ccc(-n2nc(C)c3c(C(=O)Nc4ccc(Br)c(C)c4)cc(C)nc32)cc1 | . | 6%[59 µM] | 17%[57.1 µM] | 68% | 10% | .
COc1ccc(C(=O)CSc2nnc(C3CCCCC3)n2N)c(OC)c1 | ? | -7%[12.7 µM] | -4% | 28% | -22% | -27
CC(=O)Nc1ccc(S(=O)(=O)NC(CSc2ccc(C(=O)O)cc2[N+](=O)[O-])C(=O)O)cc1 (stereo not drawn) | . | 50µM* | ? | 55% | -3% | -5
O=C(NNS(=O)(=O)c1ccccc1)c1cccnc1 | -4% | 22%[59 µM] | -17% | 13% | -11%[11.4 µM] | 1
COc1ccc(S(=O)(=O)N2CCN(Cc3ccccc3OC)CC2)cc1 | . | . | . | . | . | 4
O=C1CC(=O)CC(c2ccco2)C1 | . | -41%[12.7 µM] | -28% | 5% | -27% | 0
Cc1ccc(/C=C2\CCC3=C2OC(N)=C(C#N)C3c2ccc(C)cc2)cc1 (stereo not drawn) | 6% | ? | -37% | 7% | -35% | -28
O=C(/C=C/NCC(=O)c1ccccc1)c1ccc(Br)cc1 | -15% | 6.3µM* | -35% | 22% | -32% | -6
O=C(CCCN1C(=O)/C(=C/c2ccccc2Cl)SC1=S)N1CCOCC1 | . | 19% | 79µM* | 11% | 22µM* | 13
CC1CCC/C(=N\Nc2ccc(Cl)c(C(=O)O)c2)C1 (stereo not drawn) | ? | 7.9µM* | -37% | 5% | 79µM* | -10
N#Cc1ccc(C=NN2CCCCCC2)cc1 | . | . | . | ? | 35µM* | 4
CN1CCN(c2ncnc3ccc(-c4ccccc4Cl)cc23)CC1 | . | 18%[0.501 µM] | . | . | . | .
CC1CCCC/C1=N\NC(=S)Nc1cccnc1 (stereo not drawn) | . | 3.2µM* | ? | ? | ? | -10
O=C(CN1CCN(c2ncc(C(F)(F)F)cc2Cl)CC1)NCCNc1ncc(C(F)(F)F)cc1Cl | . | -3%[12.7 µM] | 2% | 28% | -13% | 39
CCc1nnc(NC(=O)CN2CCN(c3ccccc3F)CC2)s1 | 1% | 50µM* | -36% | 45% | -30% | 0
SMILES | L3MBTL1 inh | G9a block | BAZ2B block | HP1b binding inh | JMJD2A Tudor | PI5P4Ka inh
Cc1oc2ncnc(N3CCCCC3)c2c1C(=O)NCC1CCN(Cc2ccc(F)cc2)CC1 | . | -16%[59 µM] | -1%[57.1 µM] | 14% | -10% | .
COc1ccccc1NC(=O)Cn1c(=O)n(-c2cccc(C)c2)c(=O)c2c1c1cc(C)ccc1n2C | . | 5%[59 µM] | 7% | 29% | -17% | .
CC(C)CCC(CC(C)O)c1n[nH]c(=S)n1-c1ccccc1 (stereo not drawn) | 4% | 6.3µM* | 10% | 8% | 8.9µM* | -2
O=C(CC(c1ccco1)S(=O)(=O)c1ccccc1)c1ccc(F)cc1 (stereo not drawn) | 34%[11.4 µM] | 3.5µM* | -33% | -2% | -30% | .
COc1cccc(NC(=O)CSc2nnc(NC(=O)C3CC3)s2)c1 | . | ? | 1% | 10%[57 µM] | -12% | -6
CCC(=O)N1CCc2cc(Br)cc(S(=O)(=O)CCC(=O)N3CCN(c4cccc(C(F)(F)F)c4)CC3)c21 | . | -31%[59 µM] | -2% | 7% | -8% | .
COc1cc(C(=O)OCC(=O)c2cc(C)n(C)c2C)cc(OC)c1OC | -3% | 5%[59 µM] | 0% | ? | 32µM* | -9
CCc1c(C)c2ccc(O)c(CN3CCN(c4ccc(OC)cc4)CC3)c2oc1=O | . | -9%[59 µM] | 1% | 38% | 12% | .
O=[N+]([O-])c1ccc(Cl)c(/C=N/N2CCN(Cc3ccc(Cl)cc3)CC2)c1 | . | 10µM* | 22µM* | 23% | 23% | -6
Cc1ccc2onc(CNC(=O)Nc3ccccc3C#N)c2c1 | . | -3%[59 µM] | -9% | 4% | -17% | .
COC(=O)[C@@]1(Cc2ccccc2)[C@H]2C(=O)N(C)C(=O)[C@H]2[C@H]2CN=C(SCC3CC3)N21 | 11% | . | . | 87% | ? | 0
COc1ccc(CNC(=O)CN2C(=O)COc3ccc(S(=O)(=O)Nc4ccccc4)cc32)cc1 | . | -27%[59 µM] | -16% | -10% | -20% | .
OCc1ccccc1CN1CCCCCC1 | . | . | . | 7% | -17% | 6
S=C(NCCCc1cnc[nH]1)NCCCN(Cc1ccc(Cl)cc1)c1ncc(Br)cn1 | . | . | . | ? | 50µM* | .
CN1CCN(NS(=O)(=O)c2ccc(Cl)s2)CC1 | 5% | 1.6µM* | 8% | 19% | -12% | -15
O=C1CCCCCN1CP(=O)(O)CCc1ccccc1 | -3% | 7%[59 µM] | -6% | 12% | -10% | .
Cc1nc2nc(NC(=O)CC(C)C)[nH]n2c(=O)c1Cc1ccccc1 | . | -4%[59 µM] | 1% | 21% | -9% | .

Compound activity from PubChem BioAssay.
